Screens from PubChem.
This is a sample that favours compounds with a hit; in the whole collection about 2.2% have one here.
aSyn UTR inh: 5' untranslated region of α-synuclein, MLPCN primary screen; alpha-synuclein 5'UTR reporter, inhibitor activity; inhibition, % (tested at 7.5 µM); hit rate 0.82% among 300,000; AID 1813; in the data active = inhibition above about 60%;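 note: H4 neuroglioblastoma cells stably carrying SNCA 5'UTR luciferase fusion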
BaF3 tox: parental Ba/F3 viability inhibition as JAK2V617F counter-screen; CellTiter-Glo ATP luminescence; inhibition, % at 5.6 µM; hit rate 1.1% among 220,000; AID 1486;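 active = inhibition above a per-campaign cutoff, the mean inhibition of all tested compounds plus 3 SD, cut at about 27% in these data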
IEC-6 cytotox: kills IEC-6 intestinal cells in KLF5 counter-screen; IEC-6 cytotoxicity, luminescence viability; inhibition, % at 5 µM; hit rate 0.78% among 290,000
APP 5UTR inh: APP translation inhibition | SH-SY5Y APP 5'UTR-luciferase reporter, luminescence | inhibition, % at 2 µM | hit rate 0.82% among 190,000 | AID 1285;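 active = inhibition above a set limit, derived from the sample mean plus 3 SD, cut at about 45% in these data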
Ba/F3 V617F tox: lowers viability of Ba/F3 cells expressing EpoR and JAK2V617F; ATP luminescence; inhibition, % at 5.6 µM; hit rate 1.1% among 220,000;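 active = inhibition above the campaign mean plus 3 SD over all tested compounds, cut at about 24% in these data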;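 note: cytokine-independent growth of Ba/F3 cells driven by EpoR plus mutant JAK2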
KLF5 inh: kruppel-like factor 5 inhibition | DLD-1 KLF5 promoter-luciferase reporter, luminescence | inhibition, % at 5 µM | hit rate 0.23% among 290,000 | AID 1700;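 active = inhibition above a per-plate limit of that plate's mean compound inhibition plus 3 SD, cut at about 60% in these data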;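 note: higher means less KLF5 promoter-driven luciferase light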
IEC-6 cytotox cf: confirmation of cytotoxic compounds in rat IEC-6 intestinal epithelial cells; IEC-6 rat intestinal epithelial viability, luminescence; inhibition, % at 5 µM; hit rate 63% among 1,900; shares compounds with IEC-6 cytotox
Numbers stand for hits; i = inactive; nt = no result given. Cut-off read from the data, not from the text of the source, unless noted: active = inhibition above about 22%; inactive = the rest.

SMILES | aSyn UTR inh | BaF3 tox | IEC-6 cytotox | APP 5UTR inh | Ba/F3 V617F tox | KLF5 inh | IEC-6 cytotox cf
CCc1nnc(NC(=O)c2nc(S(=O)(=O)Cc3cccc(C)c3)ncc2Cl)s1 | i | nt | 40.7 | nt | nt | i | i
Cc1ccnc(Nc2nc(-c3ccc(O)c(O)c3)cs2)c1 | i | nt | 36.5 | nt | nt | i | i
O=C1C=C(Nc2ccc(Cl)cc2Cl)CC(c2ccco2)C1 (configuration not stated) | i | 46.8 | 53.9 | i | i | i | 48.3
CC1(C)N=C(N)N=C(N)N1c1cccc(C(=O)O)c1 | i | i | 36.8 | i | i | i | i
CC[n+]1ccccc1/C=C/c1ccc(N(C)C)cc1 | i | 76.2 | 22.3 | i | 99.3 | i | 22.9
C=CCc1cc(OC)ccc1OCCOCCN1CCc2ccccc2C1 | i | i | i | i | i | i | nt
O=C(c1c(Cl)nc2sccn12)N1CCN(c2cccc(Cl)c2)CC1 | i | 75.9 | 63.2 | 94.1 | 78.3 | i | 43.7
CCCCOc1ccccc1C(=O)NNC(=S)NC(=O)c1ccccc1[N+](=O)[O-] | i | nt | 25.1 | nt | nt | i | i
Cc1cccc(N/C=C(\[N+](=O)[O-])S(=O)(=O)c2ccccc2)c1C | i | i | i | i | i | i | nt
COc1ccc(-c2nnc3n2-c2ccccc2SC3)cc1OC | i | i | i | i | i | i | nt
Cc1ccc(NC(=O)C2CCCN2c2nn3c(=O)cc(C)nc3s2)cc1 (configuration not stated) | i | nt | i | nt | nt | i | nt
O=C(Nc1nnc(CCN2CCCCC2)s1)c1ccc(Cl)cc1Cl | i | i | i | nt | i | i | nt
COc1ccc(C(=O)CSc2ccc(-c3ccccc3)nn2)cc1 | i | i | i | i | i | i | nt
COc1ccc(NC(C#N)c2ccccc2OCc2ccccc2)cc1 (configuration not stated) | i | i | i | i | i | i | nt
CC1CCN(Cc2ccc(-c3nnn(CC(=O)Nc4ccccc4Cl)n3)cc2)CC1 | i | i | 33.5 | i | i | i | 25.7
CC(=O)c1ccc(-c2ccc(C(=O)NC3CC(C)(C)NC(C)(C)C3)o2)cc1 | i | nt | nt | nt | nt | nt | nt
Cn1ccnc1CN1CCCCC1C(=O)Nc1ccc(Oc2cccnc2)cc1 (configuration not stated) | i | nt | 27 | nt | nt | i | i
CCC(C)C(=O)Nc1cccc(SC)c1 (configuration not stated) | i | i | i | i | i | i | nt
C[N+](C)(C)CCCCCC[N+](C)(C)C | i | nt | nt | nt | nt | nt | nt
COc1cc(/C=C(\C#N)C(N)=O)ccc1OCc1c(C)no[n+]1[O-] | i | i | i | nt | i | i | nt
N/C(=N\NS(=O)(=O)c1ccccc1Cl)c1ccccn1 | i | nt | nt | nt | nt | nt | nt
CCOc1ccc(NC(=O)CN2C(=O)NC(C)(c3ccc(OC(F)F)cc3)C2=O)cc1 (configuration not stated) | i | nt | i | nt | nt | i | nt
COc1ccc(N(CC(=O)Nc2cc(Cl)ccc2C)S(=O)(=O)c2c(C)n[nH]c2C)cc1 | i | nt | 37.8 | nt | nt | i | i
COc1ccc(S(=O)(=O)N2CCc3ccccc32)cc1C(=O)OCc1nnc(-c2ccccc2)o1 | i | i | i | i | i | i | nt
O=C(NCCCn1ccnc1)/C(=C/c1ccco1)NC(=O)c1cccs1 | i | i | i | i | i | i | nt
SMILES | aSyn UTR inh | BaF3 tox | IEC-6 cytotox | APP 5UTR inh | Ba/F3 V617F tox | KLF5 inh | IEC-6 cytotox cf
COc1cc(/C=N/NC(=O)C(Cc2c[nH]c3ccccc23)NC(=O)OCC(C)C)cc([N+](=O)[O-])c1O (configuration not stated) | i | i | i | i | i | i | nt
Cc1ccc(/C=N/NC(=O)c2n[nH]c3c2CCCC3)cc1 | 76.9 | 93.0 | 88.0 | nt | 93.1 | i | 82.7
Cc1ccc(/C=C/c2ccc(N(C)C)cc2)[n+](C)c1 | i | nt | 32.2 | nt | nt | i | 25.6
COC(=O)Nc1ccc(S(=O)(=O)N2CCCc3cccc(O)c32)cc1 | i | i | i | i | i | i | nt
CC/C(=N\NC(=O)c1nnn(-c2nonc2N)c1CN(C)c1ccccc1)c1ccccc1 | i | nt | i | nt | nt | i | nt
CCN1/C(=C/c2ccc3cc(C)cc(C)c3[n+]2CC)Sc2cc(C)ccc21 | nt | 86.2 | 43.0 | 61.4 | 100.6 | i | 37.2
Cc1ccn2c(C(=O)CSc3ccccc3Cl)c(C)nc2c1 | i | i | 40.5 | i | i | i | 37.9
C/C(=N\NC(=O)c1c([N+](=O)[O-])c(C)nn1C)c1ccc(NC(=O)c2ccc(C)o2)cc1 | i | nt | i | nt | nt | i | nt
CC(C)CC(=O)NC(Nc1ccc([N+](=O)[O-])cc1)C(Cl)(Cl)Cl (configuration not stated) | i | i | i | i | i | i | nt
Cc1cccc(N(C)S(=O)(=O)c2ccc(-c3cnc(C4CC4)o3)cc2)c1 | 97.4 | nt | 90.8 | nt | nt | i | 64.6
